Bioassay records from PubChem.
Compounds with a hit are over-represented: about 4.7% of the library has one in this group of screens.
D1 potentiator – enhances dopamine response at the human D1 receptor; P21728; HEK293 TREx D1 cells, calcium flux, dopamine EC20 potentiation; potentiation, % at 10 µM; 360,000 compounds, 0.036% hits; AID 504651; in the data active = potentiation above about 30%; note: 0% is about no effect
D1 ag – activates the human D1 dopamine receptor | P21728 | activation, % at 2 µM | 360,000 compounds, 1% hits | HEK293 T-REx D1 cells, calcium flux, agonist mode; note: 0% is about no effect
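Tetracycline-induced HEK293 TREx D1 cells, force-coupled to calcium signalling, were dye-loaded with a no-wash calcium kit. Compound was pin-added after a 10 s baseline. Fluorescence was read kinetically at 1 cycle/s for 180 s, with calcium rises flagged as agonism.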
TRHR PAM – allosterically enhances the human TRH receptor; P34981; TRHR cells, fluo-8 calcium fluorescence, EC20 TRH enhancement; enhancement, % at 2 µM; 360,000 compounds, 0.66% hits; in the data active = enhancement above about 30%; note: 0% is about no effect
Target sequence (P34981 whole entry, looked up): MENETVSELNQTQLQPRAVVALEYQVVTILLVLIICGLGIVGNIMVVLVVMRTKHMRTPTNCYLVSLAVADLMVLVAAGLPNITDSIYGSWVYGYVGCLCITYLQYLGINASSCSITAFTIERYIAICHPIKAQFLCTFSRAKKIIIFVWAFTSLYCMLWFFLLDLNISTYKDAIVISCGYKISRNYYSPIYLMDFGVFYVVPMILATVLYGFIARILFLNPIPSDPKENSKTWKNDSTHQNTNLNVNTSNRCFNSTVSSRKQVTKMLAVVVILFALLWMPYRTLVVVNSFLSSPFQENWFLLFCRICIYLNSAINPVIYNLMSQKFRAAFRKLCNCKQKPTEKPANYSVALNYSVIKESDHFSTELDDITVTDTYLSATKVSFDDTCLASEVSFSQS
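TRHR-expressing cells loaded with fluo-8 calcium dye were read kinetically (ex 480/em 530) during compound addition, then stimulated with an EC20 of TRH (10 nM final). Enhancement of the Gq-mediated intracellular calcium response was scored.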
D1 antag – antagonists of human D1 dopamine receptor | P21728 | HEK293 TREx D1 cells, calcium flux, dopamine EC80; hits give low values | activity change, negative = inhibition, % at 10 µM | 360,000 compounds, 3.2% hits; in the data active = activity change below about -30%; note: % is set by controls: 0 for no effect and ±100 for the full control effect
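Kinetic fluorescence of a calcium dye serves as the read-out. D1-expressing Hek293 Trex cells, induced overnight at 30 C, are exposed to compound for 180 s before an EC80 dopamine addition, then read 180 s further.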
TRHR agonist – TRH receptor (human) agonism; P34981; TRHR cells, calcium flux fluo-8, FDSS agonist mode; 360,000 compounds, 0.18% hits; activation, % at 2 µM; AID 493084; note: 0% is about no effect
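TRHR-expressing cells loaded with fluo-8 calcium dye; 23 nL library compound pin-transferred, kinetic FDSS fluorescence (Ex 480/Em 530) recorded about 180 s for agonist-induced calcium release, before a 10 nM TRH EC20 addition for potentiator mode.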
* marks the source's active call; other numbers are inactive results; / = no result given; ! = not confirmed by another sample. Cut-off read from the data, not from the text of the source, unless noted: active = activation above about 30%; inactive = the rest.

SMILES	D1 potentiator	D1 ag	TRHR PAM	D1 antag	TRHR agonist
COc1cc(NC(=O)CCN2CCN(Cc3ccccc3)CC2)cc(OC)c1	1	6	0	10	0
Cc1cccc(-c2noc(CNC(=O)c3ccccc3Br)n2)c1	-3	10	5	-4	0
O=C(NC1CCCC1)C(c1ccncc1)N(C(=O)Cc1cccs1)c1cccc(F)c1 (stereo not given)	-4	1	1	-32*	-1
COC(=O)c1[nH]c2cccc(OC)c2c1NC(=O)CCN1CCN(c2ccccc2F)CC1	-9	4	-1	-57*	0
CCCN1C(=O)/C(=C/C=C2\N(CC)c3ccccc3C2(C)C)SC1=S	-2	63*	1	0	24
COc1cccc(N2CCN(S(=O)(=O)c3cccc4cccnc34)CC2)c1	3	6	-3	-7	0
CC(C)(C)NS(=O)(=O)c1ccc2nc(NC(=O)c3cccnc3)sc2c1	3	4	-5	8	0
Cc1ccc2[nH]c(=O)c3cc(C(=O)N(CCCOC(C)C)Cc4ccco4)sc3c2c1	-2	1	42*!	4	2
CCN1CCN(CCNC(=O)CCc2c(C)c3c(C)nn(-c4ccccc4)c3n(C)c2=O)CC1	-17	2	-4	-46*	1
CCOC(=O)Nc1sc(C)nc1-c1ccccc1	-9	1	3	-49*	0
CC(=O)n1c(C=Nc2ccc(Cl)cc2)c(O)c2ccccc21	1	39*	9	2	-4
CC(=O)NCCC1CCCCN1Cc1nc(Cc2cccc(C(F)(F)F)c2)no1 (stereo not given)	-8	1	0	-50*	1
O=c1cc(CN2CCN(S(=O)(=O)c3ccccc3)CC2)nc2sc(-c3ccccc3Cl)nn12	3	0	1	1	-1
COc1cccc(CSc2nc3n(n2)C(c2cccs2)C(C(=O)Nc2ccccc2C)=C(C)N3)c1 (stereo not given)	-1	2	0	-3	1
C=C1CCC[C@]2(C)C[C@H]3OC(=O)C(CN[C@@H](C)c4ccccc4)[C@H]3CC12 (stereo not given in full)	-2	36*	0	29	2
CC(=O)Nc1ccc(S(=O)(=O)Oc2ccc(C(=S)N3CCC(O)CC3)cc2)cc1	-5	6	3	-9	0
Cc1ccc(C)c(NC(=O)Cn2c(=O)n(CCC(C)C)c(=O)c3cccnc32)c1	-7	0	2	-43*	0
COc1cccc(NC(=O)C2CCCN(S(=O)(=O)c3c(C)[nH]c(=O)[nH]c3=O)C2)c1 (stereo not given)	6	0	-6	1	0
CC1=C(C(=O)OCC(Cl)(Cl)Cl)N2C(=O)C(NC(=O)Cc3ccccc3)C2SC1 (stereo not given)	-10	26	4	-34*	-1
CCc1ccc(NC(=O)c2cc3nc(-c4ccc(C)cc4)cc(C(F)(F)F)n3n2)cc1	-1	-1	-1	1	0
O=C(CSc1ncnc2ccccc12)N1CCCC1	-4	0	26	-74*	1
COc1ccccc1NC(=O)Cn1c(=O)n(-c2cccc(Cl)c2)c(=O)c2c1c1cc(C)ccc1n2C	3	48*	-4	-4	0
Cc1ccccc1CNS(=O)(=O)c1ccccc1[N+](=O)[O-]	-4	1	32*	6	0
CC(C)NC(=S)Nc1ccc2nc3n(c(=O)c2c1)CCCCC3	-4	2	10	-79*	0
COc1ccc(-c2c(C#N)c(SCC(=O)Nc3ccc(Br)cc3)nc(C)c2C(=O)Nc2ccccc2)cc1	-3	3	-5	-4	2
SMILES	D1 potentiator	D1 ag	TRHR PAM	D1 antag	TRHR agonist
Nc1nc2ccccc2cc1-c1cccs1	-25	14	0	-60*	-1
Cc1[nH]c2ccccc2c1/C=C/c1nc2ccccc2c(=O)n1-c1cccc([N+](=O)[O-])c1	-10	-1	0	-37*	-1
CCCCOc1ccc(Cn2c(=O)oc3ccccc32)cc1	-4	4	-4	-39*!	1
O=c1c2cccnc2[nH]c(=S)n1Cc1ccccc1	4	2	32*	-8	0
CCCCCn1ncc2c3sc(C)cc3n(C)c2c1=O	-2	2	-2	-2	-2
O=C(CNC(=S)N(Cc1ccccc1F)C1CCCCC1)NCC1CCCO1 (stereo not given)	-1	3	3	-46*	0
O=c1c2ccccc2nc(/C=C/c2c[nH]c3ccccc23)n1-c1ccc([N+](=O)[O-])cc1	-2	0	-3	-14	0
CCOC(=O)CNC(=O)c1cc2c(=O)oc3ccccc3c2s1	0	0	-4	6	0
CCCSC1=C(C#N)C(c2ccc(O)c(OC)c2)CC(=O)N1 (stereo not given)	/	2	-1	-53*	0
CC(C)C(=O)Nc1nnc(S(=O)(=O)N2CCCCCC2)s1	-1	0	7	-32*!	1
CCCn1cnc2c(sc3nc4c(cc32)CSC(C)(C)C4)c1=O	-4	3	3	-41*	0
CCC(=O)N(CCC(c1ccccc1)c1ccc2c(c1)OCO2)Cc1ccc(OC(C)C)cc1 (stereo not given)	-3	27	-7	-53*	2
COc1ccc(NC(=O)c2cc3nc(-c4ccc(Cl)c(Cl)c4)cc(C(F)(F)F)n3n2)c(OC)c1	0	-2	7	-66*	0
CN1C(=O)/C(=C/C=C2/CCCN2C)N(C)C1=S	3	5	0	-11	-2
O=C(CCCN1C(=O)c2ccccc2C1=O)N1CCN(c2ccccn2)CC1	-2	0	-11	-16	2
Cc1cc(NS(=O)(=O)c2cccs2)no1	-15	1	-1	-83*	0
CC1=C(C(N)=O)C(c2cccc(Br)c2)n2nc(SCc3ccccc3)nc2N1 (stereo not given)	1	3	-1	1	1
Oc1c(C=Nc2cccc3cccnc23)sc2ccccc12	0	158*	9	-24	50*
COc1cc(C2c3c(oc4ccc(F)cc4c3=O)C(=O)N2c2nc(C)c(C)s2)cc(OC)c1OC (stereo not given)	-8	52*	10	2	0
CCCSCCCNC(=O)CN1C(=O)COc2ccc(S(=O)(=O)N3CCCC3)cc21	3	2	6	-38*!	0
CCOC(=O)c1oc2ccc(S(=O)(=O)n3nc(-c4ccc(C)cc4)cc3N)cc2c1C	-1	1	42*!	-9	1
Cc1cc(C)cc(NC(=O)CN2CCN(c3ccccc3)CC2)c1	-4	0	8	-32*	-1
COc1ccc2cc(C(=O)N/N=C/c3sc4ccccc4c3O)ccc2c1	-8	108*	-1	-3	33*
CCOC(=O)N1CCN(S(=O)(=O)/C=C/c2ccccc2)CC1	-8	1	-4	10	0
CCn1cc([N+](=O)[O-])c(C(=O)Nc2ccc3c(c2)OCCO3)n1	-7	0	-15	-75*	-1
